Source: PubChem BioAssay (National Center for Advancing Translational Sciences (NCATS))
Hits are enriched below; roughly 3.4% of the tested compounds scored in any of these assays.
GBA activity = human lysosomal glucosylceramidase modulation; 48,000 tested, 1.1% active; P04062; purified enzyme, resorufin glucoside fluorescence (screen aimed at inhibitors), 20 min; Potency, µM; in the data active = potency below about 15 µM; inconclusive = mostly about 16 µM to 33 µM;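 also: the screen sought inhibitors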
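Normal human glucocerebrosidase (0.2 nM final) was assayed with resorufin β-D-glucopyranoside (30 uM final) in 50mM citric acid/KH2PO4, 10mM sodium taurocholate, 0.01% tween-20, pH 5.9. Compounds were titrated; fluorescence (Ex 548, Em 600) read after 20 min at RT.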
FLuc inh = firefly luciferase inhibition. P08659. purified firefly luciferase, luminescence, 8 min. Potency, µM (series often up to 57.1 µM), for the others: at the highest dose activity change, negative = inhibition, most hits filed as inhibitors. 72,000 tested, 2.2% active. AID 411; active = well fitted inhibition curve with a large enough effect; inconclusive = small, poorly fitted or top-dose-only effect; also: % is scaled to controls: 0 for no effect and ±100 for the full control effect; nearly all actives have a fitted effect of over 40% in size
Target sequence (P08659 whole entry, looked up): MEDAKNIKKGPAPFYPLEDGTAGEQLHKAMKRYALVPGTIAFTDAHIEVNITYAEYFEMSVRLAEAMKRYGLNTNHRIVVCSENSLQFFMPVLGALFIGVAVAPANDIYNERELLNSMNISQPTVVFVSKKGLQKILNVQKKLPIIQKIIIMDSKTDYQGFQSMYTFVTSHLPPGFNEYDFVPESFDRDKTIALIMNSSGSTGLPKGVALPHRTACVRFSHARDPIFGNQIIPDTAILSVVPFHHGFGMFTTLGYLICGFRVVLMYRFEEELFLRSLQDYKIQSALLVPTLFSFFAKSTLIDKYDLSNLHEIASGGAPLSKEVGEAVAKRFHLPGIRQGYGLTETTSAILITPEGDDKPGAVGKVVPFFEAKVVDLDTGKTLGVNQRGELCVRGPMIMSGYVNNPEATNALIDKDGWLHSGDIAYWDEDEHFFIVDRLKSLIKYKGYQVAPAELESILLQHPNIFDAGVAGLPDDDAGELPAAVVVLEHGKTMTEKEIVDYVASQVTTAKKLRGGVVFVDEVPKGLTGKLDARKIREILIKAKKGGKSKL
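Firefly luciferase (PKLight detection mix) with 10 uM ATP in pH 7.2 imidazole buffer (KCl, MgCl2, Tween 20, BSA). Compounds tested across a concentration series (qHTS). Luminescence read after 8 min at ambient temperature.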
Bst PK mod = pyruvate kinase (B. stearothermophilus) modulation; AID 361; Potency, µM; purified pyruvate kinase, luminescence ATP production; ribose 5-phosphate activator present at AC10; 51,000 tested, 1.2% active; in the data active = potency below about 11 µM; inconclusive = mostly about 12 µM to 25 µM;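 the screen sought inhibitors and activators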;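 also: scaled between full activation by ribose 5 phosphate and full inhibition by luteolin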
Numbers without * were called inactive; i = inactive; ? = inconclusive; · = no result given; [ ] = remark or other dose. Potency is read from the fitted curve at half-maximal effect.

SMILES | GBA activity | FLuc inh | Bst PK mod
CCOc1ccc(-c2nc(-c3ccc(OC)cc3)no2)cc1OCC | >76.9 | -7.6% | >57
COc1ccc2nc(NC(=O)c3ccoc3C)sc2c1 | >76.9 | 3.16µM* | i
O=C(Nc1cnn(Cc2ccc(F)cc2)c1)c1cc(-c2ccc(Br)cc2)on1 | · | 0.1% | ·
COc1cccc(C(=O)Cn2c(N3CCCCC3)nc3c2c(=O)n(C)c(=O)n3C)c1 | >76.9 | -3.1% | >57
COc1ccccc1CN1CCCC2(CCNCC2)C1 | · | -2.5%[11.4 µM] | ·
O=C(CSc1nc2ccccc2o1)c1ccc2c(c1)OCCO2 | 13.6* | -2.6% | >57
Cc1ccc(-n2c(SCC(=O)NCC3CCCO3)nc3n[nH]c(C)c3c2=N)cc1Cl (stereo not drawn) | 14.2* | 7.2% | >57
O=C(Nc1cccc2cccnc12)c1ccc(Br)o1 | ? | -11.3% | >57
CCOC(=O)N/N=C1/C[C@@H](O)[C@@H](O)[C@@H]2[C@@H]3C(=O)N(c4cccc(Oc5ccccc5)c4)C(=O)[C@H]3CC[C@H]12 | · | 1.0%[11.4 µM] | ·
COCCn1c(COc2ccc(C)cc2)nc2ccccc21 | >76.9 | 12.6µM* | i
CCCn1nc(NC(=O)c2cccs2)c2cc3cc(OC)ccc3nc21 | i | 10µM* | i
O=C(O)c1ccc(CNCc2ccccc2)cc1 | · | 0.6%[11.4 µM] | ·
C/C(CCN1CCCCc2nc(C)c(C)cc21)=N\OC[C@@H](C)[C@H](OCc1ccccc1)C(C)C | · | 0.7%[11.4 µM] | ·
COc1ccc(C(=O)N2CCC3(CC2)CCN(c2cccc(-c4ccccc4)c2)CC3)cc1 | · | 2.0%[11.4 µM] | ·
COc1ccccc1-c1nn2c(-c3ccco3)nnc2s1 | · | -25.9%[25.5 µM] | 8.25*
O=C(CSc1nnnn1C1CCCC1)Nc1ccc2c(c1)OCO2 | >76.9 | 1.7% | >57
NC[C@@H]1O[C@@H](O[C@H]2[C@@H](O)[C@H](O[C@@H]3[C@H](O)[C@H](N)C[C@H](N)[C@H]3O[C@@H]3O[C@@H](CO)[C@H](O)[C@H](O)[C@@H]3N)O[C@H]2CO)[C@H](N)[C@H](O)[C@@H]1O | · | 2.3% | ·
Cc1nn(-c2ccccc2)c(Cl)c1C1C(C#N)=C(N)Oc2n[nH]c(C)c21 (stereo not drawn) | ? | -1.0% | >57
C=CCn1c(C)cc(C(=O)CSc2nc3ccccc3c(=O)[nH]2)c1C | >76.9 | -18.2% | i
Cc1ccc(-c2nc(-c3cccnc3)no2)c(C)c1 | · | 12.6µM* | ?
COc1ccc2c(c1OC)C(=O)N(c1ccccn1)C2 | >76.9 | ? | i
Cc1ccc(NC(=O)Nc2ccc(F)cc2)nc1 | >76.9 | -25.8% | 4.71*
CCCC1c2c(ccc3ccccc23)Oc2ccc3ccccc3c21 | · | 4.7%[11.4 µM] | ·
Cc1ccccc1-c1cncnc1N(C)Cc1ccco1 | · | 1.9%[2.29 µM] | ·
Cn1cc(C2NC(=O)c3c(sc4c3CCCC4)N2)c2ccccc21 (stereo not drawn) | · | -15.1% | ·
SMILES | GBA activity | FLuc inh | Bst PK mod
Cc1nn(-c2ccccc2)c2c1C(c1c(C)[nH]c(C#N)c1C)C(C#N)=C(N)O2 (stereo not drawn) | 11* | -0.9% | >57
CC(=O)Nc1ccc2oc(-c3cc(F)c(F)cc3Cl)nc2c1 | >76.9 | -23.5% | >57
O=C(Nc1ccc2c(c1)OCO2)OCc1ccccc1 | >76.9 | 12.6µM* | ·
Cn1cc(/C=N/n2cnc3sc4c(c3c2=O)CCCC4)c2ccccc21 | 11.7* | 1.2% | >57
COc1ccc2sc(NC(=O)c3ccco3)nc2c1 | >76.9 | 7.94µM* | 5.44*
Cc1ccc(Cl)cc1N1CCN(C(=O)CCC(=O)O)CC1 | >76.9 | 0.1% | >57
CCCn1c(=N)n(CC(O)c2ccco2)c2ccccc21 (stereo not drawn) | >76.9 | 1.2% | >57
Fc1cccc2sc(Nc3nnc(-c4ccco4)o3)nc12 | >76.9 | 25.1µM* | ·
O=C(CSc1nnnn1C1CCCC1)c1ccc2c(c1)OCCO2 | >76.9 | 7.94µM* | i
Cc1ccc(C)c(CSc2nnc(-c3cccnc3)o2)c1 | >76.9 | 1.3% | >57
Nc1ccc(-c2cnc(-c3ccc(N)cc3)nc2)cc1 | >76.9 | 12.6µM* | ?
CCOC(=O)N/N=C1/C[C@@H](O)[C@@H](O)[C@@H]2[C@@H]3C(=O)N(Cc4ccc5c(c4)OCO5)C(=O)[C@H]3CC[C@@H]12 | · | -1.5%[11.4 µM] | ·
CCCCCCc1ccc(-c2ncc(N)cn2)cc1 | · | -15.9% | ·
Cc1cc(C)nc(Nc2nc3ccccc3[nH]2)n1 | >76.9 | -3.3% | >57
O=C(Nc1ccc2oc(-c3cccnc3)nc2c1)c1cccnc1 | >76.9 | 6.6% | >57
COc1ccccc1CN1CCC2(CC1)CCN(C(=O)c1cccn1C)CC2 | · | 0.5%[11.4 µM] | ·
CS(=O)(=O)N1CCC2(CC1)CN(c1ncccn1)C2 | · | 2.0%[11.4 µM] | ·
COc1cc2nc(NCCN3CCOCC3)n3nc(-c4ccccc4)nc3c2cc1OC | >76.9 | 1.9% | >57
COc1ccc(N(CC(=O)O)N=O)cc1 | · | -0.6%[11.4 µM] | ·
c1csc(Cc2nc3ccccc3[nH]2)c1 | >76.9 | -4.0% | >57
CC(C)CN=C(N)N=C(N)N | · | 1.8%[11.4 µM] | ·
N[C@H](Cc1cc(I)c(Oc2ccc(O)c(I)c2)c(I)c1)C(=O)O | · | 7.4%[25.5 µM] | ·
COc1ccc(-c2ccc(-c3noc(-c4cccc(OC)c4)n3)c(OC)n2)cc1 | 5.99* | 3.1% | >57
CC(C)(C)c1onc(OCP(=O)(O)O)c1C[C@@H](N)C(=O)O | · | -3.5% | ·
COc1ccc(NC(=O)Nc2cc(C)ccc2OC)cc1 | >76.9 | -28.6% | >57
SMILES | GBA activity | FLuc inh | Bst PK mod
CCC(C(=O)NCc1ccco1)N(C(=O)CNS(=O)(=O)c1ccc(C)cc1)c1ccccc1OC (stereo not drawn) | >76.9 | 2.9% | >57
Cc1ccc(OCCCn2c(CO)nc3ccccc32)cc1 | >76.9 | 20µM* | i
COc1cccc2sc(Nc3nnc(-c4cccs4)o3)nc12 | ? | 15.8µM* | >57
Cn1c(=O)c2c(nc(CN3CCN(c4ccccc4)CC3)n2Cc2ccccc2Cl)n(C)c1=O | >76.9 | 2.7% | >57
C1CCC(N=C(NC23CC4CC(CC(C4)C2)C3)N2CCOCC2)CC1 | · | 1.6% | ·
COc1ccc(N2CCN(Cc3cc(=O)oc4ccc(Cl)cc34)CC2)cc1 | >76.9 | 1.6% | >57
Cc1[nH]n2c(=O)c3c(nc2c1-c1ccccc1)CCC3 | 9.49* | 0.3% | >57
Cc1nn(-c2ccccc2)c(C)c1C(=O)Nc1nnc(-c2ccco2)o1 | >76.9 | 2.0% | >57
Cn1cccc1C(=O)N1CCC2(CCCN(Cc3ccc(C#N)cc3)C2)CC1 | · | 0.7%[11.4 µM] | ·
Cc1ccc(C(=O)CSc2nnc(COc3cccc4cccnc34)o2)cc1 | >76.9 | -7.5% | >57
Cc1ccc(C)c(OCCCC(=O)Nc2ccc(N3CCOCC3)cc2)c1 | >76.9 | -1.0% | >57
N[C@@H](Cc1ncccn1)C(=O)O | · | 1.0%[11.4 µM] | ·
N=C(N)[C@H](N=Nc1ccccc1)C(N)=O | · | -1.0%[11.4 µM] | ·
COc1cccc(Nc2nc(-c3sc(N)nc3C)cs2)c1 | i | -20.7% | i
COc1ccc(C(=O)NC(=O)Nc2cc(C)ccn2)cc1 | >76.9 | 0.501µM* | 0.635*
